This is an account of results in PubChem BioAssay AID651814 (National Center for Advancing Translational Sciences (NCATS), 2012).

About 590 (28%) of roughly 2,100 compounds were called active. Inconclusive results (about 42%) are left out. The list shows a part of the results. Unmarked numbers belong to inactive results. The call rests on the fitted dose curve; in most records, active means well fitted inhibition curve with a large enough effect; inconclusive means small, poorly fitted or top-dose-only effect; inactive means flat fitted curve, though single readings scatter.
Potency means the concentration at half of the fitted maximal effect.

Sequence of DNA dC->dU-editing enzyme APOBEC-3F (Homo sapiens) (Q8IUX4 whole entry, looked up): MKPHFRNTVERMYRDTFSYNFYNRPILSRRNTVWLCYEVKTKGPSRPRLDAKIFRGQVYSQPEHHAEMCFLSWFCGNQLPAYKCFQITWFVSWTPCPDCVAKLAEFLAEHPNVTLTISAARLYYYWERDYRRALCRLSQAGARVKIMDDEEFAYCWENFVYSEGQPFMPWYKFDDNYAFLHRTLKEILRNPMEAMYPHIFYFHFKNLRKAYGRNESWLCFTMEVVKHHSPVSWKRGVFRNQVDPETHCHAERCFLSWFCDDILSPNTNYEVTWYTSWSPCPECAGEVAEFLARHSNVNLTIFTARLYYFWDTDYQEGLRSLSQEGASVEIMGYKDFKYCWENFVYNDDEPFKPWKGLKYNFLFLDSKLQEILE

The test addresses DNA dC->dU-editing enzyme APOBEC-3F (Homo sapiens) (UniProt Q8IUX4). Kind of test: qHTS for inhibitors of Vif-A3F interactions: Cherry picks. Further: nearly all actives have a fitted effect of over 70% in size.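 On max response: % of control where 0% means no effect; active compounds raise eYFP fluorescence by blocking Vif-driven A3F loss.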 Particulars: HeLa A3F-eYFP + Vif (tagged APOBEC3F with the HIV-1 protein that degrades it), eYFP fluorescence, 24 h. The gist of the method:
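Read-out: yellow fluorescence (ex 488 nm, em 500-530 nm) by laser-scanning cytometer after 24 h compound exposure, several concentrations, at 37 deg C. Cells: HeLa line stably co-expressing Vif and C-terminally eYFP-tagged A3F; MG132 served as positive control.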
For orientation: Quantitative high-throughput screening tests each substance at several concentrations.
On to `CC(C)(C)NC(=S)N/N=C\c1ccc(-c2ccc([N+](=O)[O-])cc2)o1`, for which the Potency was 14.6 µM (active). For `CC1=C(n2nnc3ccccc32)C(c2ccccc2)C(C#N)=C(N)O1` (stereo not drawn), the max response is -5.98%. Still for that read-out and setting: with `CN1CCc2c(sc3c2C(=O)NC(c2ccc(-c4ccc(Cl)cc4)o2)N3)C1` (stereo not drawn) the figure was -10.4%. Turning to `O=C1NC(c2ccccc2Br)=N/C1=C\c1ccco1`, the max response was -25.1%. In the case of `C/C(=N\NC(=S)NC(C)C)c1ccc(C(C)(C)C)cc1`, the max response was -1.78%.

Take `COc1cccc(N=C2NC(=O)/C(=C/c3cc([N+](=O)[O-])ccc3O)S2)c1`: the max response is -16.1%.

As for `Cc1ccc(CN(C(=O)c2ccccc2F)c2ccccn2)o1`, the max response was -5.38%. On to `Cn1cc(/C=C/c2ccnc3ccccc23)c2ccccc21`, for which the Potency was 23.1 µM (active). In the case of `C[n+]1ccc(/C=C/c2c[nH]c3ccccc23)cc1`, the Potency was 9.2 µM (active). Turning to `CCc1cccc2c(C(O)c3c[nH]c4ccccc34)c[nH]c12` (stereo not drawn), the Potency was 18.4 µM (active). As to `O=C(N=c1ccn(-c2nc3ccccc3nc2NS(=O)(=O)c2ccc(Cl)cc2)cc1)c1cccs1`, the Potency is 13 µM (active). As to `Nc1c(C(=O)Nc2nc3ccccc3s2)sc2nc(-c3cccs3)ccc12`, the Potency was 20.6 µM (active). Turning to `COc1ccc(C(=O)Nc2cc(C(C)=O)c(/C=C/N(C)C)oc2=O)cc1`, the Potency was 11.2 µM (active). In the case of `Nc1c(C(=O)Nc2nccs2)sc2nc(-c3cccs3)cc(C(F)(F)F)c12`, the Potency is 8.86 µM (active). On to `COc1cccc(Sc2ccccc2/C=N/NC(N)=O)c1`, for which the max response is -25.5%. With `Oc1cccc(Nc2nc(O)c(/C=C3\C=Nc4ccccc43)s2)c1`, the Potency was 14.6 µM (active).

Consider `COc1cc2c3nnc(-c4ccc(F)cc4)c-3cn(Cc3ccc(C)cc3)c2cc1OC`, for which the Potency was 9.94 µM (active). `O=C(NCc1cccc(F)c1)c1cccc2c1C(=O)c1ccc(N3CCCC3)cc1S2(=O)=O`: the Potency is 14 µM (active). As to `Cc1ccc2nc(-c3ccccn3)c(NC3CCCC3)n2c1`, the max response is -1.86%. With `COc1ccc2[nH]c3c(c2c1)CCNC3c1ccc([N+](=O)[O-])o1` (stereo not drawn), the Potency is 23.1 µM (active). For `COc1ccc(OC)c(CNc2nc3ccc(C)cc3n3nnnc23)c1`, the max response was -21.9%. For the compound `O=c1oc2cc(O)ccc2cc1-c1nc(-c2ccc(Cl)c(Cl)c2)cs1`, the Potency was 0.651 µM (active). In the case of `Cc1cc(N/N=C/c2ccc([N+](=O)[O-])o2)nc2ccccc12`, the Potency was 16.4 µM (active). Take `CCCCCCc1cc2cc(-c3nnc(-c4ccccc4OC)o3)c(=O)oc2cc1O`: the Potency is 2.8 µM (active). For `CC(C)OC(=O)c1cc(C(=O)c2cc(F)ccc2O)coc1=N`, the Potency is 23.1 µM (active).

For `N#CC(=Cc1ccccn1)c1nc(-c2ccc(Cl)cc2)cs1`, the Potency is 15.8 µM (active). Turning to `Cc1ccc(S(=O)(=O)N2CCCCC2)cc1NC(=O)Cn1ncc(Cl)c(Cl)c1=O`, the max response is -13.3%.

In the case of `COc1cc(N2CCCC2)c(OC)cc1/C=C1/NC(=S)NC1=O`, the Potency is 3.53 µM (active). For the compound `Cc1cc(C)nc(-n2nc(C)cc2NC(=O)c2ccc(F)cc2F)n1`, the max response was -0.0521%.

For `CC(C)(C)NCC(=Cc1ccccc1)C(=O)c1ccccc1`, the max response was 10%. On the same count and under the same terms, with `C[C@@H]1O[C@@H](O[C@@H]2C(=O)c3c(O)cc(O)cc3O[C@H]2c2ccc(O)c(O)c2)[C@H](O)[C@H](O)[C@H]1O` the figure was 2.1%. Turning to `CCCCn1c(N)c(N(Cc2ccccc2OC)C(=O)c2ccc([N+](=O)[O-])s2)c(=O)[nH]c1=O`, the max response is -9.57%. For `COc1cc(N2CCCC2)c(OC)cc1/C=C(/C#N)c1ccc(F)cc1`, the Potency is 20.6 µM (active). For the compound `Cc1cc(C)nc(NC(=S)Nc2cccc(Cl)c2Cl)c1`, the max response was -10.1%.

With `CN(C)c1ccc(/C=C/C=C/c2ccnc3ccccc23)cc1`, the Potency was 2.59 µM (active). For `Cc1ccc(/C=N/NC(=O)CCCOc2ccc(Cl)cc2Cl)cc1`, the max response was -27.3%. Take `CCc1sc(-c2cc3ccc(O)cc3oc2=O)nc1-c1ccc(C)cc1`: the Potency is 4.11 µM (active). In the case of `CS(=O)(=O)Nc1ccc(C2=NN(S(=O)(=O)c3ccccc3)C(c3cccs3)C2)cc1` (stereo not drawn), the max response is -22.9%. With `CCOc1ccccc1OCC(=O)N/N=C(\C)Cc1ccc(OC)cc1`, the max response was -18.5%. On to `Cc1c(=O)n(OCc2ccc(Cl)cc2)c2ccccc2[n+]1[O-]`, for which the max response was -8.69%. As to `Cc1cccc(-c2noc(-c3ccc(NCc4ccco4)c([N+](=O)[O-])c3)n2)c1`, the Potency was 14.6 µM (active). Take `COc1ccc(/C=C2\C(=O)NC(=S)N2C(=O)c2ccc(F)cc2)cc1`: the Potency is 13 µM (active).

For `Cc1ccc2nccc(/C=C/c3ccc(N(C)C)cc3)c2c1`, the Potency is 5.8 µM (active). With `Cc1ccc(C2=NN(C(=O)c3cccs3)C(c3ccccc3O)C2)cc1` (stereo not drawn), the max response was -0.929%.

Regarding `Cc1ccc(NC(=S)Nc2ccccn2)c(C)c1`, the max response is 1.92%.

As for `O=C(Cn1ncc(Cl)c(Cl)c1=O)N1CCN(S(=O)(=O)c2ccc3ccccc3c2)CC1`, the max response is -29%. Turning to `CCCC1=[N+](CC(=O)c2ccc(Br)cc2)CCn2cccc21`, the max response was -4.77%. As for `O=S(=O)(N=C1C=CC(=NS(=O)(=O)c2ccccc2)c2ccccc21)c1ccccc1`, the max response was -24.1%. On the same count and under the same terms, as for `CC1(C(=O)Nc2ccc3c(c2)OCO3)Cc2c(-c3ccccc3)ccnc2O1` (stereo not drawn), the figure is -25.3%.

Regarding `Cc1ccccc1-n1c(/C=C/c2c(C)n(C)c3ccccc23)nc2ccccc2c1=O`, the Potency was 8.2 µM (active). Turning to `Cc1ccccc1NC(=O)CSC1=C(C#N)C(c2ccsc2)CC(=O)N1` (stereo not drawn), the max response was -7.98%. Take `CC[n+]1c(/C=C/Nc2ccccc2)oc2ccccc21`: the Potency was 7.31 µM (active). Turning to `CN(C)c1ccc(/C=C/c2nc3ccccc3c(=O)[nH]2)cc1`, the max response is -19.3%. Regarding `Cc1cc(C)n(S(=O)(=O)/C=C/c2ccccc2)n1`, the max response was -7.92%. For `Cc1nnc(SCC(=O)NCc2ccccc2F)c2nn(-c3ccc(Cl)cc3)c(C)c12`, the Potency is 16.4 µM (active).

Turning to `CCCC(=O)NC(c1ccc(OC)cc1)c1ccc2cccnc2c1O` (stereo not drawn), the max response was 0.49%.

With `COc1ccc2oc(-c3ccccc3[N+](=O)[O-])cc(=O)c2c1`, the max response was -28%.

For `CC[n+]1c(/C=C/N(C)c2ccccc2)oc2ccc(F)cc21`, the Potency is 11.2 µM (active). On to `CN(C)c1ccc(/C=C/C(=O)c2c(O)c3ccccc3oc2=O)cc1`, for which the Potency is 1.46 µM (active). Turning to `COc1ccc2nc3ccccc3nc2c1NC(=O)c1ccc(Cl)cc1Cl`, the Potency is 3.53 µM (active). With `CCOC(=O)c1sc(NC(=S)NC(=O)c2ccco2)nc1C`, the max response is 0.261%.

For the compound `COc1ccc(OC)c2sc(NC(=O)CCS(=O)(=O)c3ccccc3)nc12`, the max response is -17.2%. With `CC(C)CC(=O)NC(=S)N(Cc1ccccc1)Cc1ccccc1`, the max response was -4.2%. For `CCCCN1C(=O)/C(=C2/Sc3ccccc3N2C)S/C1=N\c1ncn[nH]1`, the Potency is 18.4 µM (active). Consider `Cc1ccc(Nc2nc(-c3cccnc3)nc3ccccc23)cc1`, for which the max response is -12.4%. Take `CC1(C)COC(Cn2c3ccccc3c3ccccc32)O1` (stereo not drawn): the max response was -25.3%.

Consider `COCCN1C(=O)/C(=C/c2ccc(N3CCCC3)cc2C)SC1=S`, for which the Potency was 2.59 µM (active). Consider `Cc1ccc(-n2c(O)c(/C=C3/C(c4ccccc4)=Nc4ccccc43)c(=O)[nH]c2=O)cc1`, for which the max response was -12.3%. On to `FC(F)(F)c1ccccc1NC(=S)NN=C1CCCCCC1`, for which the max response was 0.807%.

On to `O=C(/C=C/c1cccs1)NCc1ccc2c(c1)OCO2`, for which the max response was 1.53%. `COc1cc(/C=C/C(=O)c2ccc3c(c2)OCCO3)cc(Br)c1OCC(=O)N(C)C`: the Potency was 15.8 µM (active). Turning to `CS(=O)(=O)N1N=C(c2ccccc2)CC1c1ccc2c(c1)OCO2` (stereo not drawn), the Potency is 14 µM (active).

On to `C(=C\c1c[nH]c2ccccc12)/c1ccc2ccccc2n1`, for which the Potency was 23.1 µM (active). With `Oc1sc(C=Nc2ccc(F)cc2)c2ccccc12`, the Potency was 4.11 µM (active). As for `C=CCSc1nnc(C)c(/C=C/Nc2ccc(Cl)cc2)n1`, the Potency was 20.6 µM (active). With `C=CCN1C=CC(=CC=C(C#N)C#N)C=C1`, the Potency was 11.2 µM (active).

`COc1ccc(C(=O)/C=C/Nc2ccc([N+](=O)[O-])cc2C)c(OC)c1`: the Potency is 13 µM (active). Consider `N#CCSc1ccccc1NC(=O)CN1C(=O)NC(CCc2ccccc2)C1=O` (stereo not drawn), for which the max response is -19.2%. On to `COc1ccc(CN(C(C)=O)c2cccc(C)c2C)cc1`, for which the max response was -29.4%. As for `CCC(=O)OCc1cnc(C)c2oc(=O)c(C(=O)Nc3ccccc3C(F)(F)F)cc12`, the max response is -0.08%. Same read-out and setting: with `CC(C)CCNC(=O)c1ccc2c(c1)NC(=O)C(CS(=O)(=O)Cc1cccc(Br)c1)N2` (stereo not drawn) the figure was 0.102%.

For the compound `O=c1[nH]c2ccccc2n2c(=S)[nH]nc12`, the max response was -3.48%. Turning to `COc1cc(OC)cc(C(=O)Nc2ccccc2C(=O)NC2CC2)c1`, the max response is -22.6%.

`Cc1sc2ncnc(N=Nc3c(O)[nH]c4ccccc34)c2c1C`: the Potency is 13 µM (active).

On to `CC1CCN(C(=O)C(C)Sc2nc(-c3ccccc3)cc(C(F)(F)F)n2)CC1` (stereo not drawn), for which the max response is 1.1%. `Cc1cc(-c2ccccc2)c2c3c(c(-c4ccccc4)n2n1)c(=O)n(C)c(=O)n3C`: the max response is -9.86%. For `NC1=NC(=O)/C(=C/c2cc(Br)c(O)c(Br)c2)S1`, the max response is -7.06%. As for `CCOc1cc(C(=O)NN=C2CCCC2)cc(OCC)c1OCC`, the max response is -3.9%. For `Cc1cnc(NC(=O)CC(C)c2ccccc2)s1` (stereo not drawn), the max response is -26.1%. On the same count and under the same terms, as for `CC(=O)c1cccc(NC(=O)C2CCCN(S(=O)(=O)c3cccc4nonc34)C2)c1` (stereo not drawn), the figure is -0.245%.

In the case of `COc1ccc2[nH]cc(/C=C/c3cc[n+](C)cc3)c2c1`, the Potency is 13 µM (active). For `Cc1c(C(=O)Nc2cnccn2)oc2ccccc12`, the max response was -18.9%. For `Cc1cccc(C(=O)Nc2nnc(C3=COCCO3)o2)c1`, the max response is 0.472%.
